The values below come from PubChem BioAssay (NCATS).

Values joined by “and” are separate entries in the source; they are usually repeats but may differ in a detail not shown here. Identical values can stand only once. A number with no mark means an inactive call. Results filed as inconclusive are left out. Active and inactive are the calls of the source. Unless noted, calls come from the whole dose curve; as a rule, active = well fitted curve in the direction sought with a large enough effect; inconclusive = small, poorly fitted or top-dose-only effect, or another doubt; inactive = no such curve, though single readings can be large; an effect the other way counts as inactive or inconclusive.

Sequence of Nuclear receptor ROR-gamma (Homo sapiens) (P51449 whole entry, looked up): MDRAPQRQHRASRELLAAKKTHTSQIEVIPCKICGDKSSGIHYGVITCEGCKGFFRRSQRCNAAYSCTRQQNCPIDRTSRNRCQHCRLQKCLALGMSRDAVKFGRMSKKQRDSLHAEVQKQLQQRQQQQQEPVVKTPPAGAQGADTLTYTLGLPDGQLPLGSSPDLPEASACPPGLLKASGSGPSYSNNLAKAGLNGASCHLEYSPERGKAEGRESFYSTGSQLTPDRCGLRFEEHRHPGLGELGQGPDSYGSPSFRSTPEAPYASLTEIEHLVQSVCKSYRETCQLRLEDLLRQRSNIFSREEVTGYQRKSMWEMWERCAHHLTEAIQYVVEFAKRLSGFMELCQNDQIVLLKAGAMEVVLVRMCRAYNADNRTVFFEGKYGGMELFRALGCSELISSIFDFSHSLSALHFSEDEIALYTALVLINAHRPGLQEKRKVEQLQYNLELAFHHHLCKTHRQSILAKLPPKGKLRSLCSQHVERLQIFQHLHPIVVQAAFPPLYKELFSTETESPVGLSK
Sequence of Tumor necrosis factor (Homo sapiens) (P01375 whole entry, looked up): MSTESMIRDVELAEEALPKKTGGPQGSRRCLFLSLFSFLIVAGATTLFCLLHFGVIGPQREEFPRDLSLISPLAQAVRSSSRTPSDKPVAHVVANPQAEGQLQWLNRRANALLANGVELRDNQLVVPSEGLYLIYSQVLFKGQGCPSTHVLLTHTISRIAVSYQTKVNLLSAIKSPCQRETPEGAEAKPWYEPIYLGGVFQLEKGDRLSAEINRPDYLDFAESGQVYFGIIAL
Sequence of Arylsulfatase A (Homo sapiens) (P15289 whole entry, looked up): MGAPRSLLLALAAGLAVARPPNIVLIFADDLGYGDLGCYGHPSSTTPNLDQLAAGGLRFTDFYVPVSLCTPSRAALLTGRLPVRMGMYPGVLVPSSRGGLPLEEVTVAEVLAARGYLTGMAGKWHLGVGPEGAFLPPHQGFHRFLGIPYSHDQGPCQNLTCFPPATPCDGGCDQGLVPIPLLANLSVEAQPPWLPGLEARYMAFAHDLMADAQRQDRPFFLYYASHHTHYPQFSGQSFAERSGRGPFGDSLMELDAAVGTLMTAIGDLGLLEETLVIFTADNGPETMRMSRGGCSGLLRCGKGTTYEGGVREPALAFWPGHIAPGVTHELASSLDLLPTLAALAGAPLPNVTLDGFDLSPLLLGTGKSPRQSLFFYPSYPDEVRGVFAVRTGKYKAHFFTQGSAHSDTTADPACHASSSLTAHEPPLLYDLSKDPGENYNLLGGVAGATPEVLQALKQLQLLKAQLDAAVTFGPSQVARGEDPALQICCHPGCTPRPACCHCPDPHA

Tested on in one assay: not listed separately
Kind of assay: qHTS assay for small molecule activators of the p53 signaling pathway (AID 651743; active = well fitted activation curve with a large enough effect in the signal ratio, not every such curve was filed as active; the % refers to the signal ratio; note: potency is the fitted concentration of half-maximal effect; for activation: % of control where 0% means no effect). The note with it: HCT-116 p53RE-bla, beta-lactamase FRET ratio, 16 h; activation: active compounds read high. The method, boiled down:
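p53RE-bla HCT-116 cells carrying a beta-lactamase reporter under p53 response elements were exposed to compounds for 16 hours at 37 C. Reporter activity read as fluorescence after 2 hours at room temperature with LiveBLAzer B/G FRET substrate.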
For `C[C@]12CCC(=O)C=C1CC[C@@H]1[C@@H]2CC[C@]2(C)C(=O)CC[C@@H]12`, the activation is -1.07% and 0.979%.
Regarding `CCOP(=S)(OCC)Oc1ccc2c(C)c(Cl)c(=O)oc2c1`, the activation was -4.7%.
`COP(=S)(OC)SCN1C(=O)c2ccccc2C1=O`: the activation was 6.79%.
Regarding `C[C@]12CCC(=O)C=C1CC[C@@H]1[C@@H]2CC[C@@]2(C)[C@H]1CC[C@]2(C)O`, the activation was 5.56%.
Consider `O=C1c2ccccc2C(=O)c2ccccc21`, for which the activation was 3.87%.
Turning to `Oc1ccc(Cl)cc1`, the activation is -2.59%.
With `O=C(O)CCCc1ccc(N(CCCl)CCCl)cc1`, the Potency was 22.4 µM (active) and 35.5 µM (active).
Regarding `CC1(C)C(C=C(Cl)Cl)C1C(=O)OC(C#N)c1cccc(Oc2ccccc2)c1` (centres undefined), the activation was -1.45%.
The same measure, in the same setting: the same measure for `Nc1ccccc1C(=O)O`: -0.0398%.

Tested on in the next assay: not listed separately
Nature of the assay: qHTS assay for small molecule activators of the nuclear factor-kappa B (NF-kB) signaling pathway (AID 651749; active = well fitted activation curve with a large enough effect in the signal ratio; the % refers to the signal ratio; note: % of control where 0% means no effect). The note with it: NF-kB-bla ME-180 cells, beta-lactamase FRET ratio, 16 h; active compounds read high. The method, boiled down:
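NF-kB-bla ME-180 cells carrying a beta-lactamase reporter under an NF-kB response element, 2,000 cells/well, exposed to compound for 16 hr at 37C; FRET-based beta-lactamase fluorescence read-out of pathway activation.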
For orientation: In qHTS, concentration-response curves come from the screen itself.
As to `COP(=S)(OC)SCN1C(=O)c2ccccc2C1=O`, the activation was -2.37%.
For the compound `O=C1c2ccccc2C(=O)c2ccccc21`, the activation was -2.5%.
The same measure, in the same setting: the same measure for `Oc1ccc(Cl)cc1`: -0.964%; for `O=C(O)CCCc1ccc(N(CCCl)CCCl)cc1`: 0.602% and -1.35%.
Take `CC1(C)C(C=C(Cl)Cl)C1C(=O)OC(C#N)c1cccc(Oc2ccccc2)c1` (centres undefined): the activation was 1.83%.
As for `Nc1ccccc1C(=O)O`, the activation was 1.57%.

Another assay concerns the target Tumor necrosis factor (Homo sapiens) (UniProt P01375). Kind of assay: qHTS assay to identify small molecules that stimulate Tumor Necrosis Factor-alpha (TNF-alpha) secretion (AID 651757; active = well fitted curve in the direction sought with a large enough effect in the signal ratio; the % refers to the signal ratio; note: 0% is about no effect). The note with it: Human cells, HTRF 665/615 ratio; series mostly up to 92.2 µM. The procedure, abridged: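 THP-1 cells (3000/well) exposed to compounds 17 hrs at 37 C. Secreted TNF-alpha detected by HTRF with cryptate- and XL665-labeled anti-TNF-alpha antibodies after 3 hr at room temperature.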
`C[C@]12CCC(=O)C=C1CC[C@@H]1[C@@H]2CC[C@]2(C)C(=O)CC[C@@H]12`: the result was inactive.
For the compound `C[C@]12CCC(=O)C=C1CC[C@@H]1[C@@H]2CC[C@@]2(C)[C@H]1CC[C@]2(C)O`, the outcome was inactive.
The same measure, in the same setting: with `Oc1ccc(Cl)cc1` the entry was “inactive”.
As to `Nc1ccccc1C(=O)O`, the outcome was inactive.

Tested on in the next assay: not listed separately
Nature of the assay: qHTS assay for environmental chemicals that activate the Aryl hydrocarbon Receptor (AhR) signaling pathway (AID 651777). Note: % of control where 0% means no effect; nearly all actives have a fitted effect of over 15% in size. The note with it: 1A2-DRE human hepatoma cells, luciferase, 24 h; active compounds read high. The method, boiled down: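 Luminescence (One-Glo, 30 min, room temperature) reports AhR-driven luciferase in stably transfected human hepatoma cells bearing DRE and CYP1A2 promoter. Cells (1,200/well) were treated with compound for 24 hr at 37 C in qHTS format.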
Take `C[C@]12CCC(=O)C=C1CC[C@@H]1[C@@H]2CC[C@]2(C)C(=O)CC[C@@H]12`: the activation is 2.9% and -2.01%.
For the compound `COP(=S)(OC)SCN1C(=O)c2ccccc2C1=O`, the activation was -1.4%.
The same measure, in the same setting: the same measure for `C[C@]12CCC(=O)C=C1CC[C@@H]1[C@@H]2CC[C@@]2(C)[C@H]1CC[C@]2(C)O`: -0.473%; for `O=C1c2ccccc2C(=O)c2ccccc21`: 2.59%; for `Oc1ccc(Cl)cc1`: 0.502%.
On the same count and under the same terms, the same measure for `O=C(O)CCCc1ccc(N(CCCl)CCCl)cc1`: -0.459% and 0.835%; for `CC1(C)C(C=C(Cl)Cl)C1C(=O)OC(C#N)c1cccc(Oc2ccccc2)c1` (centres undefined): 3.99%.
Regarding `Nc1ccccc1C(=O)O`, the activation was 3.23%.

The target of another assay is Peroxisome proliferator-activated receptor alpha (Homo sapiens) (UniProt Q07869). Nature of the assay: qHTS assay for small molecule agonists of the peroxisome proliferator-activated receptor alpha (PPARalpha) signaling pathway (AID 651778). Note: % of control where 0% means no effect. The conditions noted are these: PathHunter PPARalpha complementation, chemiluminescence, 6 h; active compounds read high. The method, boiled down: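 Enzyme-fragment complementation assay in which ligand-bound PPARalpha translocates and forms an active enzyme that generates chemiluminescence. Cells were plated overnight, exposed to compound for 6 hr at 37 C, and then given detection reagent for 60 min at room temperature.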
Sequence of Peroxisome proliferator-activated receptor alpha (Homo sapiens) (Q07869 whole entry, looked up, the tested form may be a part): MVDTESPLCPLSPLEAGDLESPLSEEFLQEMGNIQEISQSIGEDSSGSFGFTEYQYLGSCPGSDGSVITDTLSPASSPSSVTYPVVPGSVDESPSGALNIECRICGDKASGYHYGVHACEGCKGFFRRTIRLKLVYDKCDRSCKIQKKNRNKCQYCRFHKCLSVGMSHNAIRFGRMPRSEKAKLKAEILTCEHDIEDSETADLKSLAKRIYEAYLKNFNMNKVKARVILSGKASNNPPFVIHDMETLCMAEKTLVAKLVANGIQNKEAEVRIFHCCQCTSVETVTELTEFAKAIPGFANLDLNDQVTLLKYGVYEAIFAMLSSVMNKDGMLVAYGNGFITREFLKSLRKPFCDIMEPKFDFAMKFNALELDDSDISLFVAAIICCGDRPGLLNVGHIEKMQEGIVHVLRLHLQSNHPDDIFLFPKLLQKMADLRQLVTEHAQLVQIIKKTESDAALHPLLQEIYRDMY
As to `C[C@]12CCC(=O)C=C1CC[C@@H]1[C@@H]2CC[C@]2(C)C(=O)CC[C@@H]12`, the max response was -0.773% and -1.33%.
As to `CCOP(=S)(OCC)Oc1ccc2c(C)c(Cl)c(=O)oc2c1`, the max response was -4.26%.
Still for that read-out and setting: the same measure for `COP(=S)(OC)SCN1C(=O)c2ccccc2C1=O`: -0.635%; for `C[C@]12CCC(=O)C=C1CC[C@@H]1[C@@H]2CC[C@@]2(C)[C@H]1CC[C@]2(C)O`: 7.27%; for `O=C1c2ccccc2C(=O)c2ccccc21`: 0.92%.
Still for that read-out and setting: with `Oc1ccc(Cl)cc1` the figure was 0.582%; with `O=C(O)CCCc1ccc(N(CCCl)CCCl)cc1`, 0.105% and -1.89%; with `CC1(C)C(C=C(Cl)Cl)C1C(=O)OC(C#N)c1cccc(Oc2ccccc2)c1` (centres undefined), -4.65%.
Regarding `Nc1ccccc1C(=O)O`, the max response was 0.553%.

The next assay concerns the target Nuclear receptor ROR-gamma (Homo sapiens) (UniProt P51449). Nature of the assay: qHTS assay for small molecule antagonists of the retinoid-related orphan receptor gamma (ROR-gamma) signaling pathway (AID 651802). Note: nearly all actives have a fitted effect of over 60% in size. Note: potency is the fitted concentration of half-maximal effect. The conditions noted are these: ROR-gamma antagonist cell reporter assay; series mostly up to 92.2 µM. The method, boiled down: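 CHO cells with TET-inducible ROR-gamma and RORE-luciferase reporter, dosed then doxycycline-induced. After 16 h at 37C, One-Glo luminescence read; decreased signal indicates antagonism.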
On to `C[C@]12CCC(=O)C=C1CC[C@@H]1[C@@H]2CC[C@]2(C)C(=O)CC[C@@H]12`, for which the Potency is 33.5 µM (active).
As for `C[C@]12CCC(=O)C=C1CC[C@@H]1[C@@H]2CC[C@@]2(C)[C@H]1CC[C@]2(C)O`, the Potency was 16.8 µM (active).
On to `Oc1ccc(Cl)cc1`, for which the Potency entry was “inactive”.
Still for that read-out and setting: the same measure for `Nc1ccccc1C(=O)O`: “inactive”.

The target in a further assay is Arylsulfatase A (Homo sapiens) (UniProt P15289). Nature of the assay: qHTS screen for enhancers of Arylsulfatase A (ASA1): LOPAC Validation Assay (AID 720538). The note with it: ASA enzyme activity, LOPAC qHTS enhancer assay; series mostly up to 57.5 µM. The method, boiled down:
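First, ASA-I179S fibroblasts from an MLD patient adhered for 6 hrs. Next, compounds were added for 48h. Then pNCS substrate (0.5mM final) with lysis buffer reacted 14h at room temperature before NaOH stop and fluorescence measurement.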
Regarding `CN=C(NC#N)NCCSCc1nc[nH]c1C`, the outcome is “inactive; inhibitor; fitted 6.3096 uM”.
With `O=c1[nH]oc2c1CCNC2`, the outcome was inactive.
Same read-out and setting: the same measure for `CCC1(C)CC(=O)NC1=O` (centres undefined): “inactive”.
Take `COc1ccc2c(c1OC)C(=O)O[C@H]2[C@@H]1c2cc3c(cc2CCN1C)OCO3`: the outcome was inactive.
With `CC(NC(C)(C)C)C(=O)c1cccc(Cl)c1` (centres undefined), the outcome was inactive.
Same read-out and setting: with `Cn1c(=O)c2[nH]cnc2n(C)c1=O` the entry was “inactive”; with `CCC1(c2ccc(N)cc2)CCC(=O)NC1=O` (centres undefined), “inactive”; with `C=C(C)[C@H]1CN[C@H](C(=O)O)[C@H]1CC(=O)O`, “inactive”.
With `CC(C)N(CCC(C(N)=O)(c1ccccc1)c1ccccn1)C(C)C` (centres undefined), the outcome was “inactive; inhibitor; fitted 0.1901 uM”.
The same measure, in the same setting: the same measure for `O=C(O)CCCc1ccc(N(CCCl)CCCl)cc1`: “inactive”; for `NCCCNCCSP(=O)(O)O`: “inactive”; for `CCCCC/C=C\C/C=C\C/C=C\C/C=C\CCCC(=O)NCC(=O)O`: “inactive”.

Tested on in a further assay: not listed separately
Nature of the assay: qHTS for Activators of Parkin Expression: LOPAC Validation Assay (NLuc Reporter) (AID 720572;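 note: 0% = DMSO and 100% = positive control compound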). The conditions noted are these: Parkin promoter NanoLuc reporter cells, luminescence, percent of positive control, DMSO as zero; series mostly up to 46.1 µM. The procedure, abridged:
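Neuronal cells with a Parkin promoter-driven FLuc/NLuc coincidence reporter were treated 24 h at 37 C in 7-point dose response (LOPAC). NLuc luminescence read after FLuc; signals normalized to DMSO and positive control (100%).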
As to `Cc1ncsc1CCCl`, the outcome was inactive.
Same read-out and setting: with `O=c1[nH]oc2c1CCNC2` the entry was “inactive”.
For the compound `COc1ccc2c(c1OC)C(=O)O[C@H]2[C@@H]1c2cc3c(cc2CCN1C)OCO3`, the result was inactive.
Still for that read-out and setting: with `CC(NC(C)(C)C)C(=O)c1cccc(Cl)c1` (centres undefined) the entry was “inactive”; with `CN1C(=O)CCS(=O)(=O)C1c1ccc(Cl)cc1` (centres undefined), “inactive”.
On to `CCC1(c2ccc(N)cc2)CCC(=O)NC1=O` (centres undefined), for which the call was inactive.
On the same count and under the same terms, the same measure for `C=C(C)[C@H]1CN[C@H](C(=O)O)[C@H]1CC(=O)O`: “inactive”; for `CC(C)N(CCC(C(N)=O)(c1ccccc1)c1ccccn1)C(C)C` (centres undefined): “inactive”.
As for `O=C(O)CCCc1ccc(N(CCCl)CCCl)cc1`, the outcome was inactive.
On the same count and under the same terms, the same measure for `O=C(CCCN1CCC2(CC1)C(=O)NCN2c1ccccc1)c1ccc(F)cc1`: “inactive”; for `CC(C)(C)NCC(O)c1ccccc1Cl` (centres undefined): “inactive”.
On the same count and under the same terms, with `CCCCC/C=C\C/C=C\C/C=C\C/C=C\CCCC(=O)NCC(=O)O` the entry was “inactive”.
